Bioassay records as filed in PubChem.
Rows were chosen to be rich in hits. Some 3.2% of all compounds tested hit in one or more screens of this group.
TMEM16A act – activates or potentiates the mouse TMEM16A chloride channel. AID 623877. HEK293 TMEM16A/YFP-H148Q/I152L, iodide quench fluorescence; active compounds read low. B-score at 10 µM. 340,000 tested, 0.3% active. Q8BHY3;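 active = fluorescence-ratio B-score plate-corrected deviation score at least 3 library SD below zero, with starting fluorescence score within 5 deviations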;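 note: channel opened by trigger with iodide after compound preincubation; score built on the fluorescence ratio of max minus min over baseline; more negative score means more quench and so TMEM16A activation or potentiation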
Target sequence (Q8BHY3 whole entry, looked up): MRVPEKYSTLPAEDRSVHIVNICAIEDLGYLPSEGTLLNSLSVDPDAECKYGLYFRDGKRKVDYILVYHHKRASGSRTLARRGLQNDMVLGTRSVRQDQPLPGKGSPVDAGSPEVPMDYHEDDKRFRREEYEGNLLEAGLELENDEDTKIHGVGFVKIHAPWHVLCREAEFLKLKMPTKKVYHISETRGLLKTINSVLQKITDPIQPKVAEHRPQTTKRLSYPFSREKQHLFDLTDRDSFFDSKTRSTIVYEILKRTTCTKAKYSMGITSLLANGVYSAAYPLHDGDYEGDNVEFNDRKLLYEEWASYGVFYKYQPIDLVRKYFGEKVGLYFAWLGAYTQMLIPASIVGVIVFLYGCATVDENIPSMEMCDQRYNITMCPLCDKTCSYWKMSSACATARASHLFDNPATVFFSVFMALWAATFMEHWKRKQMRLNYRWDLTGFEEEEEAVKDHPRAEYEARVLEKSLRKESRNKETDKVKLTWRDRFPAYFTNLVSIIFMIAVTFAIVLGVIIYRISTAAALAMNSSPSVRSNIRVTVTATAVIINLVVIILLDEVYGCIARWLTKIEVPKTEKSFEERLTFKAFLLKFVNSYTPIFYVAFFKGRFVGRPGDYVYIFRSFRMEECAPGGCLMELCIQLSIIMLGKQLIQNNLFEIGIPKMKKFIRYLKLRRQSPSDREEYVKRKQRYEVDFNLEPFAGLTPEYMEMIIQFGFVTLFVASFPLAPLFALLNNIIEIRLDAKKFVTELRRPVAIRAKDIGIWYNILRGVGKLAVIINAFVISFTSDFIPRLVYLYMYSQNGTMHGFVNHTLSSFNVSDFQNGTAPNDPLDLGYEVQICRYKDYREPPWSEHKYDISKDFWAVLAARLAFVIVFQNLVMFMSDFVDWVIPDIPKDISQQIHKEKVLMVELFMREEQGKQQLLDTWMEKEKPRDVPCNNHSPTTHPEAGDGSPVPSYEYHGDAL
CHT allo act – human CHT allosteric activation; 310,000 tested, 0.49% active; CHT-expressing cells, membrane potential dye, choline EC20; active compounds read high; LV-AA mutant CHT in HEK293 cells; Q9GZV3; B-score at 10 µM;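 active = initial fluorescence not abnormally high and integrated response B-score, plate-corrected, over 3 SD above library mean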
Kir21 block – blocks the mouse Kir2.1 inward-rectifier potassium channel | HEK293-Kir2.1, FluxOR thallium flux fluorescence; active compounds read low | B-score at 10 µM | 310,000 tested, 0.85% active | AID 1672;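 active = fluorescence ratio B-score at or below minus 3 SD of library scores, with starting-brightness B-score within 2 SD, cut at about -4.2 in these data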;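 note: channel flux triggered by added potassium and thallium sulfate stimulus; B-score of peak minus minimum fluorescence over baseline after thallium stimulus; more negative B-score means stronger Kir2.1 block with less thallium influx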
TMEM16A inh – mouse TMEM16A channel inhibition, primary screen; 310,000 tested, 1.2% active; normalized B-score (activity score, 25-100; higher = stronger inhibition) at 10 µM; HEK293 TMEM16A/YFP iodide influx fluorescence, ionomycin;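 active = ratio plate-corrected score three or more library SD toward inhibition, starting fluorescence score within five deviations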;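 note: score derived from kinetic fluorescence span divided by baseline fluorescence per well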
CHT block – human CHT choline transport inhibition. Q9GZV3. 310,000 tested, 0.86% active. B-score at 10 µM. CHT-expressing cells, membrane potential dye, choline response; active compounds read low. AID 488975;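 active = B-score over 3 SD under the library average, and starting fluorescence ratio not unusually high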;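 note: choline stimulus applied at its EC90 after an EC20 pre-addition; B-score computed on integrated fluorescence ratio after choline addition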
Rce1 inh – inhibitors of yeast Ras-converting enzyme; Q03530; yeast membranes, quenched prenylated peptide cleavage fluorescence; calls only; 290,000 tested, 0.27% active;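 active = fall in fluorescence gain of 50% or more versus controls, with final raw signal at or below 3038400; inconclusive = same 50% fall but final raw signal above 3038400; inactive = fall in fluorescence gain under 50%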;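 note: plate controls were neutral control wells for no effect and wells lacking membranes for full effect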
CHT activ conf – confirmation of human choline transporter (CHT) activators. shares compounds with CHT allo act. CHT-expressing cells, membrane potential dye fluorescence (FDSS); % of choline EC20–EC90 response window; HEK293 expressing CHT LV-AA mutant; choline added at its EC20. activation, % at 10 µM. 2,500 tested, 91% active. AID 504833;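 active = primary screen active, with duplicate mean activation above negative control mean plus 3 SD, cut at about 11% in these data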
HEK293 MP dye – CHT activator counter-screen hit in parental HEK293 cells. 2,500 tested, 62% active. membrane potential dye fluorescence (FDSS); measured after EC20 choline addition. shares compounds with CHT allo act. ratio readout change at 10 µM, hits read low. AID 623908;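 active = duplicate-averaged ratio beyond 3 SD from buffer wells, up or down, though filed actives are nearly all decreases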
* hit, by the source's call; i = inactive; ? = inconclusive; · = no result given.

SMILES	TMEM16A act	CHT allo act	Kir21 block	TMEM16A inh	CHT block	Rce1 inh	CHT activ conf	HEK293 MP dye
COc1ccc(CCNC(=O)CNCC2CCCCC2)cc1OC	i	i	0.17	i	i	i	·	·
[O-][n+]1cccc2c(Br)cc(Br)c(O)c21	i	i	-2	i	i	·	·	·
CCN1/C(=C/c2ccc3cccc(C)c3[n+]2CC)Sc2ccccc21	i	i	-20	i	i	i	12*	i
CCN(C(=O)COc1cccc2cccnc12)C1CCS(=O)(=O)C1 (configuration not stated)	i	i	-0.46	i	i	i	52*	-38*
N#CCC(=O)NNc1c([N+](=O)[O-])cc(C(F)(F)F)cc1[N+](=O)[O-]	i	i	-0.35	i	i	i	27*	-44*
CC(=O)c1c(C)[nH]c(C(=O)Nc2cccc(C(F)(F)F)c2)c1C	i	i	2.1	i	i	i	·	·
COc1ccc(NS(=O)(=O)c2cccc3nsnc23)cc1OC	i	i	0	i	i	i	·	·
O=C(Cn1c(-c2ccccc2)c[n+]2ccsc12)c1ccc([N+](=O)[O-])cc1	i	8.6*	0.01	i	i	i	66*	-61*
O=C(CNC1=NCCC1)c1ccc(Cl)cc1	i	i	2.3	i	i	i	30*	-25*
CCOC(=O)c1ccc2[nH]c3c(c2c1)CN(C)CC3	i	6.8*	-0.78	i	i	i	32*	-43*
Cc1ccc(-c2nn3cnnc3c3ccccc23)cc1C	i	i	0.8	i	i	i	·	·
CN1CCCCC1=NCCCn1cnc2c1c(=O)n(C)c(=O)n2C	i	7.2*	0.95	i	i	i	47*	-49*
CC(C)(C)n1nnnc1C(c1ccc(C(F)(F)F)cc1)N(Cc1ccc(F)cc1)Cc1ccco1 (configuration not stated)	i	12*	1.2	i	i	i	31*	i
Cc1cc(Cl)ccc1NC(=O)CN1C(=O)C(=O)N(C2CCCC2)C1=O	i	·	·	·	·	·	·	·
O=C(c1ccc(Cl)cc1)c1cc([N+](=O)[O-])ccc1N1CCOCC1	i	i	-0.62	i	i	i	50*	i
O=C(CSc1nnc(Cn2nnc3ccccc32)o1)Nc1cccc(Cl)c1	i	i	0.65	i	i	i	·	·
Cc1ccc2c(c1)c(C)cc[n+]2Cc1ccccc1	i	9.8*	0.68	i	i	i	42*	-71*
Cc1cccc2nc(CSc3nnc4ccccn34)cn12	i	i	0.72	i	i	i	·	·
CN=C1c2c(-c3ccccc3)c3cc(OC)ccc3n2CCN1C	i	8*	-2.3	i	i	i	43*	-53*
Cc1c2c(n3c(nc4ccccc43)c1C#N)N(CCN1CCOCC1)CC2	i	7.9*	-1.6	i	i	i	54*	-46*
COc1ccc(CN2CCN(C(=O)c3c(-c4ccccc4)noc3C)CC2)cc1F	i	·	·	·	·	·	·	·
CCc1cc(=O)oc2cc(C)cc(OC(C)C(=O)NCCCN3CCOCC3)c12 (configuration not stated)	i	i	1.6	i	i	i	43*	-33*
COc1ccc(CCN2CCCC(CN(C)Cc3cc(OC)c(OC)c(OC)c3)C2)cc1 (configuration not stated)	i	i	1.2	i	i	i	·	·
c1ccc(-c2csc(Nc3cccnc3)n2)nc1	i	i	1.7	i	i	i	50*	-55*
Cc1cc[n+](CC(=O)c2cccc([N+](=O)[O-])c2)c2ccccc12	i	8.8*	-0.59	i	i	i	49*	-58*
SMILES	TMEM16A act	CHT allo act	Kir21 block	TMEM16A inh	CHT block	Rce1 inh	CHT activ conf	HEK293 MP dye
COc1ccc(S(=O)(=O)N2CCC(C(=O)NCC3CC3)CC2)cc1	i	i	-2.4	i	i	i	·	·
COc1ccc(C(=O)OCC(=O)NC2CCCCCCC2)cc1OC	i	·	·	·	·	·	·	·
COC(=O)c1c(NC(C)=O)sc2c1CCN(Cc1ccccc1)C2	i	7.2*	2	i	i	i	40*	-66*
O=C(CSc1ccc2nnc(-c3cccnc3)n2n1)NCC1CCCO1 (configuration not stated)	i	i	-0.19	i	i	i	11*	i
O=C(c1cccnc1)N1CCN(Cc2ccc3c(c2)OCO3)CC1	i	i	0.36	i	i	i	·	·
Cc1cc2n(n1)C(c1ccco1)Nc1ccccc1-2 (configuration not stated)	i	i	-0.12	i	i	i	·	·
O=C(O)c1cnn(-c2nc(-c3cccc(F)c3)cs2)c1C(F)(F)F	i	i	-0.78	i	i	i	·	·
Fc1ccc(C(c2nnnn2C2CCCC2)N(Cc2ccco2)CC2CCCO2)cc1 (configuration not stated)	i	8.6*	-0.91	i	i	i	46*	i
O=C(NN=Cc1ccccc1C(=O)O)C(=O)NN=Cc1ccccc1C(=O)O	i	·	·	·	·	·	·	·
Cc1cc(O)c(/C=N/OCc2ccc(Cl)cc2Cl)c(=O)o1	i	i	0.51	i	i	i	·	·
Cc1ccc(/C=C2/C(=N)N3N=C(CC(=O)N4CCCC4)SC3=NC2=O)o1	i	i	-0.06	i	i	i	·	·
CN(C)CCNC(=O)c1onc(CSc2ccc(F)cc2)c1C(=O)NCCN(C)C	i	6.7*	0.7	i	i	i	17*	-20*
O=c1[nH]cccc1-c1nc2ccccc2[nH]1	i	i	-0.92	i	i	i	34*	-30*
CC(=O)N(C)c1ccc(OCC(O)CN(Cc2ccco2)S(=O)(=O)c2ccc(C)cc2)cc1 (configuration not stated)	i	i	-0.95	i	i	i	·	·
Cn1c(=O)c2c(nc(N3CCOCC3)n2CCSc2ncccn2)n(C)c1=O	i	8.6*	0.37	i	i	i	75*	-79*
Cc1cc(=O)oc2c3c(cc(OCC(=O)NCCCn4ccnc4)c12)OC(C)(C)CC3	i	i	-2.6	i	i	i	24*	-36*
CCNC(=O)CN1c2cccc3cccc(c23)S1(=O)=O	i	i	-0.45	i	i	i	·	·
